Measurements taken from the supplement of paper PMC12582362.
Where a name gives a salt, the structure may show the parent alone. The campaign covered roughly 1,500 compounds. About 30 (2%) showed activity.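 Rule for the calls: active = robust z-score below -2; a few such results were not called.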 Many of the other results were omitted from the sample, so actives are more common in it than they were.

Each compound was assayed on optoTopBP1 Flp-In 293 T-REx (HEK293) cells (assay: light-induced TopBP1 condensate (nuclear foci) count, plate-normalised robust z-score vs non-control wells; higher = more TopBP1 condensates (negative = condensation inhibitor), active = hit call of the paper). Details: 10 µM; incubation time 2 h.

Row | Structure (SMILES) | light-induced TopBP1 condensate (z-score)
1 | Cc1cccn2c(=O)c(-c3nnn[nH]3)cnc12 [Pemirolast potassium] | 0.448 (inactive)
2 | CC(=O)[C@@]12O[C@](C)(c3ccccc3)O[C@@H]1C[C@H]1[C@@H]3CCC4=CC(=O)CC[C@]4(C)[C@H]3CC[C@@]12C [Algestone acetophenide] | -1.65 (inactive)
3 | CCOc1ccccc1C(N)=O [Ethenzamide] | -0.0402 (inactive)
4 | CN1C(=O)OC(C)(C)C1=O [Trimethadione] | 0.285 (inactive)
5 | CCCOc1ccc2[nH]c(NC(=O)OC)nc2c1 [Oxibendazol] | -3.01 (active)
6 | CN[C@@H]1[C@@H](O[C@H]2O[C@H](CO)[C@@H](N)[C@H](O)[C@H]2O)OC2C[C@@H](N)[C@@H](O[C@H]3[C@H](O)[C@@H](O)[C@H](N)C[C@@H]3N)OC2[C@@H]1O (stereo partly specified) [Apramycin] | 0.974 (inactive)
7 | O=C(O)CCNC(=O)c1ccccc1 [Betamipron] | -0.17 (inactive)
8 | CN(C)c1ccc2nc3ccc(=[N+](C)C)cc-3sc2c1 [Methylene blue] | -8.05 (active)
9 | CCOC(=O)C1=C(COCCN)NC(C)=C(C(=O)OC)C1c1ccccc1Cl (stereo unspecified) [Amlodipine] | -1.57 (inactive)
10 | N[C@@H](CCC(=O)N[C@@H](CS)C(=O)NCC(=O)O)C(=O)O [Glutathione] | 1.35 (inactive)
11 | NC(=O)c1cc[n+](CC2=C(C(=O)[O-])N3C(=O)[C@@H](NC(=O)[C@@H](c4ccccc4)S(=O)(=O)O)[C@H]3SC2)cc1 [Cefsulodin sodium salt] | 0.128 (inactive)
12 | CN[C@@H]1[C@H](O[C@H]2[C@H](O[C@H]3[C@H](O)[C@@H](O)[C@H](N=C(N)N)[C@@H](O)[C@@H]3N=C(N)N)O[C@@H](C)[C@]2(O)C=O)O[C@@H](CO)[C@H](O)[C@H]1O [Streptomycin sulfate] | -0.213 (inactive)
13 | CC(C)[C@H](N)C(=O)OCC(CO)OCn1cnc2c(=O)nc(N)[nH]c21 (stereo partly specified) [Valganciclovir hydrochloride] | 0.111 (inactive)
14 | CC(C)(CO)C(O)C(=O)NCCCO (stereo unspecified) [Panthenol (D)] | 0.585 (inactive)
15 | N[C@@H]1CCCCN(c2c(F)cc3c(=O)c(C(=O)O)cn(C4CC4)c3c2Cl)C1 [Besifloxacin hydrochloride] | -0.0694 (inactive)
16 | CC1(C)S[C@@H]2[C@H](NC(=O)C(c3ccccc3)S(=O)(=O)O)C(=O)N2[C@H]1C(=O)O (stereo partly specified) [Sulbenicillin sodium salt] | 0.523 (inactive)
17 | Cn1cc([S+](C)[O-])c(=O)c2ccc(F)cc21 (stereo not drawn) [Flosequinan] | 0.501 (inactive)
18 | O=c1[nH]cnc2c1ncn2[C@@H]1O[C@H](CO)[C@@H](O)[C@H]1O [Inosine] | -0.394 (inactive)
19 | CNC(=O)c1c(I)c(C(=O)NCC(=O)Nc2c(I)c(C(=O)O)c(I)c(C(=O)NCCO)c2I)c(I)c(N(C)C(C)=O)c1I [Ioxaglic acid] | 1.43 (inactive)
20 | CC[C@]12CCCN3CCc4c(n(c5ccccc45)[C@@](O)(C(=O)OC)C1)[C@@H]32 [Vincamine] | -0.735 (inactive)
21 | N=C(NCCCCCCNC(=N)NC(=N)Nc1ccc(Cl)cc1)NC(=N)Nc1ccc(Cl)cc1 [Chlorhexidine] | 0.68 (inactive)

Row | Structure (SMILES) | light-induced TopBP1 condensate (z-score)
22 | CCN(CC)CCCC(C)Nc1ccnc2cc(Cl)ccc12 (stereo unspecified) [Chloroquine diphosphate] | -0.187 (inactive)
23 | CC(C)c1ccc2oc3nc(N)c(C(=O)O)cc3c(=O)c2c1 [Amlexanox] | -0.968 (inactive)
24 | CN(C)c1cc(NC(=O)CNC(C)(C)C)c(O)c2c1C[C@H]1C[C@H]3[C@H](N(C)C)C(O)=C(C(N)=O)C(=O)[C@@]3(O)C(O)=C1C2=O [Tigecycline] | 0.904 (inactive)
25 | CCc1ccc(C(=O)C(C)CN2CCCCC2)cc1 (stereo unspecified) [Eperisone HCl] | 1.18 (inactive)
26 | CCOc1ccc2c(c1)C(C)=CC(C)(C)N2 [Ethoxyquin] | 0.549 (inactive)
27 | CCc1oc2ccccc2c1C(=O)c1ccc(O)cc1 [Benzarone] | 1.57 (inactive)
28 | O=C(O)c1ccccc1Nc1cc(Cl)ccc1C(=O)O [Lobenzarit disodium] | 0.707 (inactive)
29 | Oc1c(Cl)cc(Cl)c2cccnc12 [Chloroxine] | -0.15 (inactive)
30 | O=P(O)(O)C(O)(Cc1cccnc1)P(=O)(O)O [Risedronic acid monohydrate] | -0.826 (inactive)
31 | CN(C)[C@@H]1C(O)=C(C(N)=O)C(=O)[C@@]2(O)C(O)=C3C(=O)c4c(O)cccc4[C@@](C)(O)[C@H]3C[C@@H]12 [Tetracycline hydrochloride] | 0.0489 (inactive)
32 | CC(C)(C)C(O)/C=C/c1ccc2c(c1)OCO2 (stereo unspecified) [Stiripentol] | 1.26 (inactive)
33 | C[C@H]1[C@@H](O)O[C@@H]2O[C@@]3(C)CC[C@H]4[C@H](C)CC[C@@H]1[C@@]24OO3 [Artenimol] | 0.222 (inactive)
34 | Clc1ccc(C(Cn2ccnc2)OCc2c(Cl)cccc2Cl)c(Cl)c1 (stereo unspecified) [Isoconazole] | 0.803 (inactive)
35 | COc1cccc(CCc2ccccc2OCC(CN(C)C)OC(=O)CCC(=O)O)c1 (stereo unspecified) [Sarpogrelate hydrochloride] | 0.789 (inactive)
36 | Cn1c(=O)c2c(ncn2CCO)n(C)c1=O [Etofylline] | 0.502 (inactive)
37 | CC(C)=CCC1C(=O)N(c2ccccc2)N(c2ccccc2)C1=O [Feprazone] | 1.11 (inactive)
38 | CCC[C@@H]1C[C@@H](C(=O)N[C@@H]([C@H]2O[C@H](SC)[C@H](O)[C@@H](O)[C@H]2O)[C@H](C)Cl)N(C)C1 [Clindamycin hydrochloride] | 0.556 (inactive)
39 | C#Cc1cccc(Nc2ncnc3cc(OCCOC)c(OCCOC)cc23)c1 [Erlotinib] | 1.27 (inactive)
40 | CN[C@@H]1[C@@H](O)[C@@H](O[C@@H]2[C@@H](O)[C@H](O[C@H]3OC(CN)=CC[C@H]3N)[C@@H](N)C[C@H]2N)OC[C@]1(C)O [Sisomicin sulfate] | 0.652 (inactive)
41 | CNCCC=C1c2ccccc2C=Cc2ccccc21 [Norcyclobenzaprine] | -0.386 (inactive)
42 | CO[C@@H]1[C@@H](O[C@@H]2O[C@H](C)[C@@H](O[C@H]3C[C@@](C)(O)[C@@H](O)[C@H](C)O3)[C@H](N(C)C)[C@H]2O)[C@@H](CC=O)C[C@@H](C)[C@@H](O[C@H]2CC[C@H](N(C)C)[C@@H](C)O2)/C=C/C=C/C[C@@H](C)OC(=O)C[C@H]1OC(C)=O [Acetyl spiramycin] | -0.0623 (inactive)

Row | Structure (SMILES) | light-induced TopBP1 condensate (z-score)
43 | CN(C)CCN(Cc1ccc(Cl)cc1)c1ccccn1 [Chloropyramine hydrochloride] | -0.941 (inactive)
44 | CC(C)(C)NCC(O)CSc1nc(-c2ccc(C(N)=O)s2)cs1 (stereo unspecified) [Arotinolol hydrochloride] | -0.455 (inactive)
45 | CN1CCC(OC(c2ccccc2)c2ccccc2)CC1 [Diphenylpyraline hydrochloride] | -0.243 (inactive)
46 | C[C@]12CCC(=O)C=C1C=C[C@@H]1[C@@H]2CC[C@@]2(C)[C@H]1CC[C@@]21CCC(=O)O1 [Canrenone] | 0.252 (inactive)
47 | CN(C)CC/C=C1/c2ccccc2COc2ccc(CC(=O)O)cc21 [Olopatadine hydrochloride] | 0.52 (inactive)
48 | NC[C@@H]1O[C@@H](O[C@H]2[C@H](O)[C@@H](O[C@H]3O[C@H](CO)[C@@H](O)[C@H](N)[C@H]3O)[C@H](N)C[C@@H]2N)[C@@H](O)[C@H](O)[C@H]1O [Kanamycin A sulfate] | 0.0568 (inactive)
49 | CCN(CC)C(=S)SSC(=S)N(CC)CC [Disulfiram] | -4.41 (active)
50 | CCCCc1ccc2[nH]c(NC(=O)OC)nc2c1 [Parbendazole] | -0.867 (inactive)
51 | CCN(CC)C(=O)Nc1ccc(OCC(O)CNC(C)(C)C)c(C(C)=O)c1 (stereo unspecified) [Celiprolol hydrochloride] | -0.488 (inactive)
52 | CCCCOC(=O)c1ccccc1Nc1cccc(C(F)(F)F)c1 [Ufenamate] | -0.0275 (inactive)
53 | CC(NN)c1ccccc1 (stereo unspecified) [Mebanazine] | 0.298 (inactive)
54 | N=c1ccn2c(n1)O[C@H]1[C@H](O)[C@@H](CO)O[C@H]12 [Ancitabine hydrochloride] | -2.02 (active)
55 | COCCCOc1ccnc(C[S+]([O-])c2nc3ccccc3[nH]2)c1C (stereo unspecified) [Rabeprazole Sodium salt] | -0.658 (inactive)
56 | CN(C)C(=O)COC(=O)Cc1ccc(OC(=O)c2ccc(NC(=N)N)cc2)cc1 [Camostat mesylate] | -0.369 (inactive)
57 | CC(C)(CO)[C@@H](O)C(=O)NCCC(=O)NCCSSCCNC(=O)CCNC(=O)[C@H](O)C(C)(C)CO [Pantethine] | 0.505 (inactive)
58 | C[C@H]1[C@H](OC(=O)CCC(=O)O)O[C@@H]2O[C@@]3(C)CC[C@H]4[C@H](C)CC[C@@H]1[C@@]24OO3 [Artesunate] | -0.0235 (inactive)
59 | COc1cc(NC(C)CCCN)c2ncccc2c1 (stereo unspecified) [Primaquine diphosphate] | -1.07 (inactive)
60 | CCOC(=O)[C@H](CCc1ccccc1)N[C@@H](C)C(=O)N(CC(=O)O)C1Cc2ccccc2C1 [Delapril Hydrochloride] | 0.988 (inactive)
61 | CC(=O)Oc1cccc2c1C(=O)c1c(OC(C)=O)cc(C(=O)O)cc1C2=O [Diacerein] | -1.09 (inactive)
